The results in this text go back to PubChem BioAssay (NCATS).

Values without a mark were called inactive. Records with an inconclusive call do not appear. Where a call stands in place of a potency, no number is given. Calls of active or inactive are those of the source. Calls come from the whole dose curve; as a rule, active = well fitted curve in the direction sought with a large enough effect; inconclusive = small, poorly fitted or top-dose-only effect, or another doubt; inactive = no such curve, though single readings can be large; an effect the other way counts as inactive or inconclusive.

The test system of the first experiment is Nanoluciferase (engineered Oplophorus gracilirostris luciferase). Briefly: Primary Nanoluciferase (NLuc) qHTS assay for identification of artifact compounds. (AID 1845222). To be noted: NLuc-conditioned medium, Nano-Glo luminescence, 5 min; series mostly up to 54.1 µM. The method in brief:
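Luminescence from secreted NLuc (filtered, 1:55-diluted S16 cell medium) read 5 min after Nano-Glo substrate; compounds preincubated 15 min, RT. Hill fits of inhibition normalized to DMSO and no-enzyme.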
Take `CC1(C)CC2C(O)C3=C(CC(C)(O)C2C1)C(=O)OC3O` (stereo not drawn): the Potency result was “inactive”.

Take `FC(F)(F)c1cc(C(F)(F)F)c2ccc3nc(-c4nnco4)cn3c2n1`: the Potency result was “inactive”.

On to `CC(C)(O)c1ccc2c(c1)C(=O)CC1[C@](C)(CO)CCC[C@]21C` (stereo partly drawn), for which the Potency entry was “inactive”.

For `CC(=O)O[C@@H]1[C@H](O[C@@H]2O[C@H](CO)[C@@H](O)[C@H](O)[C@H]2O)[C@@H](O[C@@H]2O[C@@H](C)[C@H](O)[C@@H](O[C@@H]3O[C@H](CO)[C@@H](O)[C@H](O)[C@H]3O)[C@H]2O)[C@H](OC(=O)C23CCC4(C)C(=CCC5C6(C)CC(O)C(O[C@@H]7O[C@H](C(=O)O)[C@@H](O)[C@H](O)[C@H]7O)C(C)(C(=O)O)C6CCC54C)C2CC(C)(C)CC3O)O[C@@H]1C` (stereo partly drawn), the activity, negative = inhibition is 0% [at 11.6 µM].

As for `CC(=O)NCCCCn1c2c(c3ccccc31)C(=O)NCC2`, the Potency result was “inactive”.

For `CCn1nnnc1NCc1ccc(C(C)C)cc1`, the Potency entry is “inactive”.

For the compound `CCCCNC(=O)[C@@H]1Cc2ccccc2N1C(=O)[C@@H](N)CC`, the Potency result is “inactive”.

For `CNc1nc(Nc2cnn([C@H]3CCN(C4COC4)C[C@@H]3F)c2Cl)ncc1C(F)(F)F`, the Potency entry is “inactive”.

On to `CC[C@H](C)/C=C(C)/C=C/C(=O)Cc1cc(O)c(C)c(O)c1C=O`, for which the Potency result was “inactive”.

Take `Cc1cc(C)cc(NC(=O)Cc2ccc(OC(C)(C)C(=O)O)cc2)c1`: the Potency result was “inactive”.

As to `CCOc1ccc(-c2ccc(Cn3c(CC(C)(C)C(=O)O)c(SC(C)(C)C)c4cc(OCc5ccc(C)cn5)ccc43)cc2)cn1`, the Potency result was “inactive”.

For the compound `Cc1[nH]cnc1C1CCN(c2nc3cccc4c3n2CCC4=O)CC1`, the Potency entry was “inactive”.

`O=C(/C=C/c1ccccc1)OCC1=CC[C@@H]2C(C(=O)O)=CO[C@@H](O[C@@H]3O[C@H](CO)[C@@H](O)[C@H](O)[C@H]3O)[C@H]12`: the Potency result is “inactive”.

Consider `CCOC(=O)[C@H]1O[C@@H]1C(=O)N[C@@H](CC(C)C)C(=O)NCCC(C)C`, for which the Potency result is “inactive”.

As for `CC(=O)OCCC(C)CCC1C(C)(O)CCC2C(C)(C)CCCC21C` (stereo not drawn), the Potency result is “inactive”.

`CO/N=C(/C(=O)N[C@@H]1C(=O)N2C(C(=O)O)=C(CSC(=O)c3ccco3)CS[C@H]12)c1csc(N)n1`: the Potency entry was “inactive”.

As for `CCC(=O)O[C@]1(C(=O)CCl)[C@@H](C)C[C@H]2[C@@H]3C[C@H](F)C4=CC(=O)C=C[C@]4(C)[C@@]3(F)[C@@H](O)C[C@@]21C`, the Potency result is “inactive”.

As to `COc1cccc2c1CCC[C@H]2CN(C)CCc1ccc2ccoc2c1`, the Potency entry was “inactive”.

For the compound `CC(C)[C@@H](C)/C=C/[C@@H](C)[C@H]1CC[C@H]2C3=CC=C4C[C@@H](O)CC[C@]4(C)[C@H]3CC[C@]12C`, the Potency result is “inactive”.

In the case of `CC1=CC(=O)CC(C)(CO[C@@H]2O[C@H](CO)[C@@H](O)[C@H](O)[C@H]2O)C1(O)/C=C/C(C)=C/C(=O)O` (stereo partly drawn), the Potency entry is “inactive”.

Turning to `COC(=O)[C@H](CC1C=NC=N1)NCC12CC3CC(CC(C3)C1)C2` (stereo partly drawn), the Potency result is “inactive”.

`CC(CO[C@@H]1O[C@H](COC(=O)/C=C/c2ccc(O)c(O)c2)[C@@H](O)[C@H](O)[C@H]1O)C1(O)COC(=O)C1` (stereo partly drawn): the Potency result was “inactive”.

As for `O=C1NC(Cc2ccc(O)cc2)C(=O)N2CCCC12` (stereo not drawn), the Potency entry is “inactive”.

Turning to `CC1=C2CC3OC3(C)CCC3OC3(C)CC2OC1=O` (stereo not drawn), the Potency entry is “inactive”.

As for `COC(=O)[C@H](OC(C)=O)[C@H]1C(C)(C)C(=O)[C@H]2CC3=C4CC(=O)O[C@@H](c5ccoc5)[C@]4(C)CCC3[C@@]1(C)C2=O` (stereo partly drawn), the Potency result was “inactive”.

`COc1cc(/C=C/C(=O)OC2CC(OC(C)=O)C(OC(C)=O)C3C2CCC2C(=O)OC(c4ccoc4)CC23C)ccc1O[C@@H]1O[C@H](CO)[C@@H](O)[C@H](O)[C@H]1O` (stereo partly drawn): the Potency entry is “inactive”.

Take `CC(=O)O[C@@H]1[C@H](O[C@@H]2OC[C@](O)(CO)[C@H]2O)[C@@H](O[C@@H]2O[C@@H](C)[C@H](O)[C@@H](O)[C@H]2O)[C@H](OC(=O)[C@]23CCC(C)(C)C[C@H]2C2=CCC4[C@@]5(C)C[C@H](O)[C@H](O[C@@H]6O[C@H](C(=O)O)[C@@H](O)[C@H](O)[C@H]6O)[C@@](C)(C(=O)O)C5CC[C@@]4(C)[C@]2(C)CC3)O[C@@H]1C` (stereo partly drawn): the activity, negative = inhibition was 2.83% [at 11.6 µM].

Turning to `Cc1ncc([N+](=O)[O-])n1CC(O)CN1CCOCC1` (stereo not drawn), the Potency result is “inactive”.

Tested on in another experiment: not listed separately
Briefly: Primary redox qHTS assay for identification of artifact compounds. (AID 1845223). To be noted: Amplex Red/HRP redox cycling with DTT, fluorescence; series mostly up to 53.8 µM. In outline:
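Redox-cycling detection via DTT (250 uM final) oxidation coupled to Amplex Red (25 uM)/HRP (250 mU/mL) in HBSS. 15 min preincubation plus 30 min after DTT, room temperature. Ex/Em 525/598 nm; 4-parameter Hill fit against DMSO and 10 uM DA3003.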
For orientation: In qHTS, concentration-response curves come from the screen itself.
As to `C=C1C(OC(C)=O)C(=O)C2C(C)(C)C(OC(C)=O)CCC2(C)C1CC(OC(C)=O)/C(C)=C/COC(C)=O` (stereo not drawn), the Potency result was “inactive”.

On to `COC1CC(=O)CCC(C)OC(=O)CC1O` (stereo not drawn), for which the Potency result is “inactive”.

For `C[C@@H](Nc1cc(NS(=O)(=O)N2CCC2)nc(SCc2cccc(F)c2F)n1)[C@@H](O)CO`, the Potency entry was “inactive”.

As for `COc1ccc(C[C@H](N)C(=O)N[C@H]2[C@@H](O)[C@H](n3cnc4c(N(C)C)ncnc43)O[C@@H]2CO)cc1`, the Potency entry was “inactive”.

In the case of `Cn1c(=O)c2nc(/C=C/c3cccc(Cl)c3)n(C)c2n(C)c1=O`, the Potency entry is “inactive”.

`Clc1ccc2c(c1)C1=NCCN1c1c(-c3noc(C4CC4)n3)ncn1-2`: the Potency result was “inactive”.

For `CC(=O)OC[C@@]12[C@H](O)C[C@]3(C)C(=CCC4[C@@]5(C)CC[C@H](O[C@@H]6O[C@H](C(=O)O)[C@@H](O[C@@H]7O[C@H](CO)[C@@H](O)[C@H](O)[C@H]7O)[C@H](O)[C@H]6O[C@@H]6O[C@H](CO)[C@@H](O)[C@H](O)[C@H]6O)[C@](C)(CO)C5CC[C@]43C)[C@@H]1CC(C)(C)[C@@H](OC(C)=O)[C@@H]2O` (stereo partly drawn), the redox activity (% of DA3003) is 7.21% [at 11.5 µM].

Turning to `C=C1CCC2C(C)(C)CC(=O)CC2(C)C1CCC(C)CCOC(C)=O` (stereo not drawn), the Potency entry is “inactive”.

Regarding `CC(=O)C1CCC2(C)C3=C(CCC12C)C1(C)CCC(=O)C(C)(C)C1CC3` (stereo not drawn), the Potency entry was “inactive”.

With `CC(=O)c1c(O)cc2c(c1C)C(=O)CC(O)C2` (stereo not drawn), the Potency result was “inactive”.

Consider `CC(C)(C)NCc1cc(Nc2ccnc3cc(Cl)ccc23)c2c(c1O)CCCC2`, for which the redox activity (% of DA3003) is -4.12% [at 0.461 µM].

For `COc1c(C)c(OCC=C(C)C)cc2c1C(=O)NC2=O`, the Potency entry is “inactive”.

`CC1(C)CC2C(O)C3=C(CC(C)(O)C2C1)C(=O)OC3O` (stereo not drawn): the Potency result is “inactive”.

Turning to `FC(F)(F)c1cc(C(F)(F)F)c2ccc3nc(-c4nnco4)cn3c2n1`, the Potency entry was “inactive”.

As to `CC(C)(O)c1ccc2c(c1)C(=O)CC1[C@](C)(CO)CCC[C@]21C` (stereo partly drawn), the Potency result is “inactive”.

For the compound `CC(=O)O[C@@H]1[C@H](O[C@@H]2O[C@H](CO)[C@@H](O)[C@H](O)[C@H]2O)[C@@H](O[C@@H]2O[C@@H](C)[C@H](O)[C@@H](O[C@@H]3O[C@H](CO)[C@@H](O)[C@H](O)[C@H]3O)[C@H]2O)[C@H](OC(=O)C23CCC4(C)C(=CCC5C6(C)CC(O)C(O[C@@H]7O[C@H](C(=O)O)[C@@H](O)[C@H](O)[C@H]7O)C(C)(C(=O)O)C6CCC54C)C2CC(C)(C)CC3O)O[C@@H]1C` (stereo partly drawn), the redox activity (% of DA3003) was 12.9% [at 11.5 µM].

For the compound `CC(=O)NCCCCn1c2c(c3ccccc31)C(=O)NCC2`, the Potency entry is “inactive”.

In the case of `CCn1nnnc1NCc1ccc(C(C)C)cc1`, the Potency entry is “inactive”.

`CCCCNC(=O)[C@@H]1Cc2ccccc2N1C(=O)[C@@H](N)CC`: the Potency entry is “inactive”.

In the case of `CNc1nc(Nc2cnn([C@H]3CCN(C4COC4)C[C@@H]3F)c2Cl)ncc1C(F)(F)F`, the Potency result is “inactive”.

In the case of `CC[C@H](C)/C=C(C)/C=C/C(=O)Cc1cc(O)c(C)c(O)c1C=O`, the Potency result is “inactive”.

Regarding `Cc1cc(C)cc(NC(=O)Cc2ccc(OC(C)(C)C(=O)O)cc2)c1`, the Potency entry was “inactive”.

On to `CCOc1ccc(-c2ccc(Cn3c(CC(C)(C)C(=O)O)c(SC(C)(C)C)c4cc(OCc5ccc(C)cn5)ccc43)cc2)cn1`, for which the Potency result is “inactive”.

On to `Cc1[nH]cnc1C1CCN(c2nc3cccc4c3n2CCC4=O)CC1`, for which the Potency result is “inactive”.

In the case of `O=C(/C=C/c1ccccc1)OCC1=CC[C@@H]2C(C(=O)O)=CO[C@@H](O[C@@H]3O[C@H](CO)[C@@H](O)[C@H](O)[C@H]3O)[C@H]12`, the Potency entry was “inactive”.

For the compound `CCOC(=O)[C@H]1O[C@@H]1C(=O)N[C@@H](CC(C)C)C(=O)NCCC(C)C`, the Potency result is “inactive”.

For the compound `CC(=O)OCCC(C)CCC1C(C)(O)CCC2C(C)(C)CCCC21C` (stereo not drawn), the Potency entry is “inactive”.

As for `CO/N=C(/C(=O)N[C@@H]1C(=O)N2C(C(=O)O)=C(CSC(=O)c3ccco3)CS[C@H]12)c1csc(N)n1`, the Potency result was “inactive”.

`CCC(=O)O[C@]1(C(=O)CCl)[C@@H](C)C[C@H]2[C@@H]3C[C@H](F)C4=CC(=O)C=C[C@]4(C)[C@@]3(F)[C@@H](O)C[C@@]21C`: the Potency result was “inactive”.

With `COc1cccc2c1CCC[C@H]2CN(C)CCc1ccc2ccoc2c1`, the Potency entry was “inactive”.

Take `CC(C)[C@@H](C)/C=C/[C@@H](C)[C@H]1CC[C@H]2C3=CC=C4C[C@@H](O)CC[C@]4(C)[C@H]3CC[C@]12C`: the Potency entry was “inactive”.

In the case of `CC1=CC(=O)CC(C)(CO[C@@H]2O[C@H](CO)[C@@H](O)[C@H](O)[C@H]2O)C1(O)/C=C/C(C)=C/C(=O)O` (stereo partly drawn), the Potency result was “inactive”.

For the compound `COC(=O)[C@H](CC1C=NC=N1)NCC12CC3CC(CC(C3)C1)C2` (stereo partly drawn), the Potency result was “inactive”.

For the compound `CC(CO[C@@H]1O[C@H](COC(=O)/C=C/c2ccc(O)c(O)c2)[C@@H](O)[C@H](O)[C@H]1O)C1(O)COC(=O)C1` (stereo partly drawn), the Potency entry was “inactive”.

Consider `O=C1NC(Cc2ccc(O)cc2)C(=O)N2CCCC12` (stereo not drawn), for which the Potency entry is “inactive”.

Consider `CC1=C2CC3OC3(C)CCC3OC3(C)CC2OC1=O` (stereo not drawn), for which the Potency result was “inactive”.

On to `COC(=O)[C@H](OC(C)=O)[C@H]1C(C)(C)C(=O)[C@H]2CC3=C4CC(=O)O[C@@H](c5ccoc5)[C@]4(C)CCC3[C@@]1(C)C2=O` (stereo partly drawn), for which the Potency entry was “inactive”.

On to `COc1cc(/C=C/C(=O)OC2CC(OC(C)=O)C(OC(C)=O)C3C2CCC2C(=O)OC(c4ccoc4)CC23C)ccc1O[C@@H]1O[C@H](CO)[C@@H](O)[C@H](O)[C@H]1O` (stereo partly drawn), for which the Potency result was “inactive”.

For the compound `CC(=O)O[C@@H]1[C@H](O[C@@H]2OC[C@](O)(CO)[C@H]2O)[C@@H](O[C@@H]2O[C@@H](C)[C@H](O)[C@@H](O)[C@H]2O)[C@H](OC(=O)[C@]23CCC(C)(C)C[C@H]2C2=CCC4[C@@]5(C)C[C@H](O)[C@H](O[C@@H]6O[C@H](C(=O)O)[C@@H](O)[C@H](O)[C@H]6O)[C@@](C)(C(=O)O)C5CC[C@@]4(C)[C@]2(C)CC3)O[C@@H]1C` (stereo partly drawn), the redox activity (% of DA3003) is 2.26% [at 11.5 µM].

With `Cc1ncc([N+](=O)[O-])n1CC(O)CN1CCOCC1` (stereo not drawn), the Potency result is “inactive”.
